# From PubChem BioAssay (NCATS)
# Inconclusive results are not listed. A call without a number means that no potency is given here. The source made the active and inactive calls. Calls come from the whole dose curve; as a rule, active = well fitted curve in the direction sought with a large enough effect; inconclusive = small, poorly fitted or top-dose-only effect, or another doubt; inactive = no such curve, though single readings can be large; an effect the other way counts as inactive or inconclusive.
# Experiments:
# [1] = Quantitative High-Throughput drug screen in 47 multiple myeloma cell lines against the NCATS MIPE library collection: OCIMY1_PLB cell viability assay (AID 1918979); note: series mostly up to about 46 µM; nearly all actives have a fitted effect of over 35% in size
# How it was run: (§1)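 MIPE 4.0 approved/investigational drugs; 500 cells/well; 48 h 37 °C humidified 5% CO2; CTG luminescence readout; DMSO = 100%, media = 0% viability.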
# [2] = Quantitative High-Throughput drug screen in 47 multiple myeloma cell lines against the NCATS MIPE library collection: MM1S_ATCC cell viability assay (AID 1918980); note: nearly all actives have a fitted effect of over 45% in size; note: potency is the fitted concentration of half-maximal effect
# How it was run: as §1
# [3] = Quantitative High-Throughput drug screen in 47 multiple myeloma cell lines against the NCATS MIPE library collection: LP1_DSMZ cell viability assay (AID 1918982); note: nearly all actives have a fitted effect of over 35% in size
# How it was run: as §1
# [4] = Quantitative High-Throughput drug screen in 47 multiple myeloma cell lines against the NCATS MIPE library collection: KMS34_JCRB cell viability assay (AID 1918985); note: nearly all actives have a fitted effect of over 40% in size
# How it was run: as §1
# [5] = Quantitative High-Throughput drug screen in 47 multiple myeloma cell lines against the NCATS MIPE library collection: NCIH929_DSMZ cell viability assay (AID 1918978); note: nearly all actives have a fitted effect of over 35% in size
# How it was run: as §1
# [6] = Quantitative High-Throughput drug screen in 47 multiple myeloma cell lines against the NCATS MIPE library collection: MM1R_ATCC cell viability assay (AID 1918981); note: potency is the fitted concentration of half-maximal effect; nearly all actives have a fitted effect of over 35% in size
# How it was run: as §1
# [7] = Quantitative High-Throughput drug screen in 47 multiple myeloma cell lines against the NCATS MIPE library collection: KMS28PE_JCRB cell viability assay (AID 1918983); note: nearly all actives have a fitted effect of over 35% in size
# How it was run: as §1
# [8] = Quantitative High-Throughput drug screen in 47 multiple myeloma cell lines against the NCATS MIPE library collection: L363_DSMZ cell viability assay (AID 1918984); note: nearly all actives have a fitted effect of over 40% in size
# How it was run: as §1
SMILES,Potency [1],Potency [2],Potency [3],Potency [4],Potency [5],Potency [6],Potency [7],Potency [8]
CCCS(=O)(=O)Nc1ccc(F)c(C(=O)c2c[nH]c3ncc(Cl)cc23)c1F,inactive,inactive,inactive,inactive,–,–,–,–
CCOc1ccn(-c2ccc(F)cc2)c(=O)c1C(=O)Nc1ccc(Oc2ccnc(N)c2Cl)c(F)c1,inactive,16.6 µM (active),–,–,–,–,–,–
OCCn1cc(-c2cnc3nnn(Cc4ccc5ncccc5c4)c3n2)cn1,–,9.35 µM (active),inactive,–,inactive,18.7 µM (active),inactive,inactive
